Screening data: PubChem, several laboratories
C-LANA FP – blocks KSHV LANA C-terminal domain binding to DNA. MBP-C-LANA/FAM-LBS DNA binding, fluorescence polarization. inhibition, % at 9 µM. AID 504423. 340,000 compounds, 0.078% hits;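 active means highest replicate inhibition at or above 60% at 9 µM, even if other replicates fall short; inactive means all replicates below 60% inhibition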;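 further: 0% = neutral control wells and 100% = 4 µM acridine orange control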
RTF Ca sens act – cardiac RTF calcium sensitization; IANBD-labeled TnC RTF fluorescence at EC20 calcium; 0% EC20 calcium, 100% full calcium; activation, % at 7.2 µM; 340,000 compounds, 0.24% hits;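 active means activation above the mean over all tested compounds plus 3 SD, cut at about 30% in these data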;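 further: rise in fluorescence read as greater calcium sensitivity of cardiac thin filaments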
Cardiac RTF inh – cardiac RTF calcium desensitization | inhibition, % at 7.15 µM | 340,000 compounds, 0.12% hits | IANBD-labeled cardiac RTF, Ca2+ fluorescence | P19429+P45379;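 active means inhibition above the mean inhibition of all tested compounds plus 3 SD, cut at about 17% in these data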;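 further: assay run at fixed EC70 calcium of 1.6 mM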
LANA-H2B inh – blocks KSHV LANA binding to histone H2A/H2B. inhibition, % (no concentration beside the values). 320,000 compounds, 0.6% hits. cell-free LANA-H2A/H2B peptide, fluorescence polarization. AID 2629. Q9QR71; in the data active means inhibition mostly above about 10%, no sharp cut-off; inactive means mostly below about 6.7%
Keap1 Nrf2 FP – inhibitors of human Keap1-Nrf2 protein-protein interaction. Q14145. Keap1 Kelch-Nrf2 peptide fluorescence polarization, 1536-well. inhibition, % at 9.4 µM. 340,000 compounds, 0.15% hits. AID 504523; in the data active means inhibition above about 12%;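 further: human Keap1 Kelch domain with fluorescein labeled Nrf2 9mer peptide probe; 0% = neutral control wells and 100% = peptide positive control; higher means more block of Keap1 binding to Nrf2 peptide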
Target sequence (Q14145 whole entry, looked up, the tested form may be a part): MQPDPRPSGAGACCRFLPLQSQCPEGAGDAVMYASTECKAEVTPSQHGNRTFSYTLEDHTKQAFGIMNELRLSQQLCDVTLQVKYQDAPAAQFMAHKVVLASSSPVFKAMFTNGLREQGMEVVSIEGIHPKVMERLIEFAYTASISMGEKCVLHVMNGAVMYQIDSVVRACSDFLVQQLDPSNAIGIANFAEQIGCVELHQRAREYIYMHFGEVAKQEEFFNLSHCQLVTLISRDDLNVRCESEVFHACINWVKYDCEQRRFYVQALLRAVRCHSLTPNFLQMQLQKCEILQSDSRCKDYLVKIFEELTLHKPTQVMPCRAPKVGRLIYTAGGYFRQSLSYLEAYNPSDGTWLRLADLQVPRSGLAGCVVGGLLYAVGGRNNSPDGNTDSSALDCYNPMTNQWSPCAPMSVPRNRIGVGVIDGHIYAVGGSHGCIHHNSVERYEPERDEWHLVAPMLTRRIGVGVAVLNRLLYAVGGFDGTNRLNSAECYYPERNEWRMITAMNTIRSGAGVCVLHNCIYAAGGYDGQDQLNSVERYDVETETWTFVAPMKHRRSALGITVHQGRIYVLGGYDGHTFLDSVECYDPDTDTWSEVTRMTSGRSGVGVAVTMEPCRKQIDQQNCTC
RTF inh confirm – confirmation of inhibitors of cardiac thin filament calcium sensitivity; shares compounds with Cardiac RTF inh; reconstituted cardiac thin filaments, calcium sensitivity fluorescence; inhibition, % at 7.15 µM; 360 compounds, 8% hits; AID 504635; in the data active means inhibition above about 18%
DNA intercal 2 – intercalates DNA, flagged as C-LANA false positive | Acridine orange-DNA displacement, fluorescence polarization | AC50, µM (doses to about 35 µM), for the others: at the highest dose activity change, negative = inhibition | shares compounds with C-LANA FP | 20 tested, under 10 active;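 active means signal drop with an AC50 no more than ten times the top valid dose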
Keap1 Kelch bind – binders of human Keap1 Kelch domain. shares compounds with Keap1 Nrf2 FP. Keap1 Kelch thermal shift, delta Tm; stronger effect = higher value. max delta Tm, degrees C. 400 compounds, 8% hits; in the data active means max delta Tm above about 0.48 degrees C
Sypro dye melt – dye artifact in Keap1 thermal shift counter-screen. shares compounds with Keap1 Nrf2 FP. Sypro Orange dye-only thermal melt, no protein, delta Tm; top dose 26 µM. delta Tm, degrees C (test concentration not listed). 140 tested, under 10 active;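 active means at highest dose tested, delta Tm positive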
Numbers without * were called inactive; / = no result given; ! = not confirmed by another sample. Hits are enriched below; roughly 0.99% of the tested compounds scored in any of these assays.

SMILES | C-LANA FP | RTF Ca sens act | Cardiac RTF inh | LANA-H2B inh | Keap1 Nrf2 FP | Keap1 Kelch bind | others
CCc1ccc(OCC(=O)c2c(O)c3ccccc3oc2=O)cc1 | 0 | 3 | 0 | 2 | 1 | /
Cc1ccc(C(=O)NNC(=O)c2csc(N3CCOCC3)n2)o1 | 0 | 3 | 6 | 2 | 4 | /
COc1cc(/C=C\C(=O)NCc2ccc3c(c2)cc(C)n3C)cc(OC)c1OC | 3 | -1 | -5 | -4 | 0 | /
COc1ccc(CCN(Cc2ccccn2)C(=S)Nc2cccc(SC)c2)cc1OC | 1 | -4 | 20* | 0 | 2 | / | RTF inh confirm=-1
CCOC(=O)c1ccc2c(c1)N(CC)C(=O)c1ccccc1S2 | 2 | -9 | -2 | -7 | 2 | /
COc1cc(C(=O)Nc2ccc(NC(=O)c3ccccc3)nc2)cc(OC)c1OC | 2 | -4 | 1 | 0 | 0 | /
O=C(O)CC(C(=O)O)N1C(=O)/C(=C/C=C/c2ccco2)SC1=S (stereo unspecified) | 106* | -25 | 66* | 12 | -2 | / | RTF inh confirm=21*;DNA intercal 2=6%
COc1ccc(CCNC(=O)c2cnccn2)cc1 | 2 | 6 | -7 | 0 | -5 | /
CC(=O)c1ccc2c(c1)C1C=CCC1C(C(=O)O)N2 (stereo unspecified) | 114* | / | / | / | 21* | 2.1* | DNA intercal 2=2%;Sypro dye melt=-33
Cc1ccc(C(=O)NNC(=O)c2n[nH]c(=O)c3ccccc23)cc1C | 15 | 10 | -23 | -2 | 33* | -0.04
COc1ccccc1-c1cc(C(=O)NCCCN2CCOCC2)no1 | 1 | -7 | -6 | 5 | -4 | /
COCCn1nnnc1CN(CCCN1CCOCC1)Cc1cc2c(C)ccc(C)c2[nH]c1=O | 0 | 3 | 5 | / | -9 | /
O=[N+]([O-])c1ccc(S(=O)(=O)c2ccccc2)nc1 | -1 | -7 | -7 | -1 | 13* | -0.08
COc1ccc(N=Nc2nc3cc(Br)c(Br)cc3n2C)c(OC)c1 | 24 | 47* | -42 | 102* | 13* | 0.04
Oc1[nH]c2ccccc2c1N=Nc1ccccc1 | 3 | 17 | -18 | 16* | 20* | -0.03
O=C(O)c1cccc(-n2cccc2/C=C2/NC(=O)N(c3ccc(Cl)cc3)C2=O)c1 | 110* | -46 | 75* | / | 19* | 0.46 | RTF inh confirm=55*
COc1cc(C(=O)N2CCN(C(=O)C3CC3)CC2)cc(OC)c1OC | 0 | 1 | 20* | 7 | 3 | / | RTF inh confirm=-4
COc1ccccc1NC(=O)COC(=O)C12CC3CC(CC(Cl)(C3)C1)C2 | -1 | 4 | 4 | 0 | 1 | /
Nc1c(C=C2C=CC(=O)C=C2)c(=O)nc2sc(CC(=O)N3CCCCC3)nn12 | 30 | -7 | -2 | 1 | -1 | /
O=S(=O)([N-]c1nc2ccccc2nc1-[n+]1ccc(-c2ccncc2)cc1)c1ccccc1 | 5 | 51* | -39 | -13 | 17* | 0 | Sypro dye melt=-27
CC[C@@]1(O)C(=O)OCc2c1cc1n(c2=O)Cc2cc3c(CN(C)C)c(O)ccc3nc2-1 | 131* | 221* | -222 | 68* | 78* | -0.08
O=C(CNS(=O)(=O)c1cccs1)NCc1ccc(F)cc1 | 0 | 1 | -11 | -1 | 4 | /
CC1(C)[C@@H](O[C@H]2O[C@H](C(=O)O)[C@@H](O)[C@H](O)[C@H]2O[C@@H]2O[C@H](C(=O)O)[C@@H](O)[C@H](O)[C@H]2O)CC[C@]2(C)[C@H]3C(=O)C=C4[C@@H]5C[C@@](C)(C(=O)O)CC[C@]5(C)CC[C@@]4(C)[C@]3(C)CC[C@@H]12 | / | / | / | / | / | / | DNA intercal 2=-5%
CCC1(c2ccccc2)NC(=O)N(CC(=O)Nc2ccc(OC)nc2)C1=O (stereo unspecified) | 88* | 61* | -80 | 12 | 61* | -0.12
COc1ccc(-n2c(=O)[nH]cc(C(=O)N3CCCc4ccccc43)c2=O)cc1 | 0 | -2 | -28 | -2 | -5 | /
SMILES | C-LANA FP | RTF Ca sens act | Cardiac RTF inh | LANA-H2B inh | Keap1 Nrf2 FP | Keap1 Kelch bind | others
O=c1[nH]c(=S)[nH]c2c1C(c1ccc(Br)cc1)c1c([nH]c(=S)[nH]c1=O)O2 | 112* | -51 | 69* | -7 | 45* | -0.12 | RTF inh confirm=1;Sypro dye melt=-26
COCCn1c(-c2ccc(C)cc2)nc2c(c(=O)c3ccccc3n2C)c1=O | 3 | 1 | -8 | / | -2 | /
O=C(COC(=O)c1ccc([N+](=O)[O-])s1)Nc1cccc(S(=O)(=O)NC2=NCCCCC2)c1 | 6 | -1 | 2 | -7 | 53* | -0.13
O=C1CCCc2oc3c(cc(NS(=O)(=O)c4ccc5c6c(cccc46)C(=O)N5)c4ccccc43)c21 | 0 | 2 | -2 | 4 | 24* | 1.6*
O=C(O)C1Nc2c(O)cc(Cl)c([N+](=O)[O-])c2C2C=CCC12 (stereo unspecified) | 120* | -37 | 86* | 9 | 42* | 0.92* | RTF inh confirm=36*;DNA intercal 2=5%
CC(C)(C)c1ccccc1NC(=O)NC1CCN(Cc2c(F)cccc2Cl)CC1 | 10 | / | / | -1 | 21* | -0.17
Nc1c(C(=O)Nc2ccccc2F)sc2nc(Cc3ccccc3)cc(C(F)(F)F)c12 | 44 | 49* | -8 | -23 | 33* | -0.2 | DNA intercal 2=19µM*
CC(C)OCCCNc1ncnc2c1cnn2-c1ccccc1 | 0 | 2 | -8 | -3 | -3 | /
O=C(NCCCN1CCCC1=O)C1CCN(S(=O)(=O)c2c(Cl)cccc2Cl)CC1 | 1 | 1 | 1 | 3 | 6 | /
COCCn1nnnc1C(c1cc2ccc(C)cc2[nH]c1=O)N(Cc1ccco1)Cc1cccs1 (stereo unspecified) | 1 | 6 | 17* | 2 | -8 | / | RTF inh confirm=-5
O=C1C(=Cc2ccco2)CCC1=Cc1ccco1 | 116* | 3 | 29* | / | 20* | 0.86* | RTF inh confirm=60*
O=C(C1CCCO1)N(c1cccc(Cl)c1)C1C=CS(=O)(=O)C1 (stereo unspecified) | -4 | 9 | 4 | 5 | 1 | /
O=C(/C=C/Sc1ccccc1)c1ccc(Cl)cc1 | 0 | -4 | -1 | -2 | 0 | /
O=C(O[C@@H]1OC2COC(=O)c3cc(O)c(O)c(O)c3-c3c(cc(O)c(O)c3O)C(=O)O[C@@H]([C@H]1O)[C@@H]2O)c1cc(O)c(O)c(O)c1 | 121* | -60 | 130* | 5 | / | / | RTF inh confirm=167*
COCCNC(=O)CSc1nc2ccc(N3CCOCC3)cc2c(=O)n1Cc1ccc(OC)cc1 | -1 | 2 | -2 | -2 | -1 | /
